Test results reported in PubChem BioAssay (NCATS).
Records with an inconclusive call do not appear. Calls of active or inactive are those of the source. The call rests on the fitted dose curve; in most records, active means well fitted inhibition curve with a large enough effect; inconclusive means small, poorly fitted or top-dose-only effect; inactive means flat fitted curve, though single readings scatter.

Legend:
[1] = biological target: Glutathione peroxidase 1 (Homo sapiens) (UniProt P07203); test: Primary qHTS Assay for Inhibitors of Recombinant Selenoprotein Glutathione Peroxidase 1 (GPX1) (AID 1845191); further: nearly all actives have a fitted effect of over 65% in size; on activity, negative = inhibition: on the % scale 0 is the no-effect control and ±100 the full control effect
In short: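 Recombinant GPX1 (10 nM final) was preincubated with compound for 30 min at room temperature, then reacted with 1 mM GSH, 0.5 mM CHP, 0.5 mM NADPH and 100 nM glutathione reductase; NADPH fluorescence (340/450 nm) was read at 0 and 15 min.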

[2] = biological target: Phospholipid hydroperoxide glutathione peroxidase GPX4 (Homo sapiens) (UniProt P36969); test: Primary qHTS Assay for Inhibitors of Recombinant Selenoprotein Glutathione Peroxidase 4 (GPX4) (AID 1845192); further: nearly all actives have a fitted effect of over 65% in size
In short: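 GR-coupled readout: 100 nM GR, 1 mM GSH, 0.5 mM NADPH; NADPH fluorescence (ex 340/em 450 nm) read at t=0 and after 15 min RT. GPX4 200 nM, preincubated 30 min with compound; substrate 0.5 mM CHP.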

[3] = qHTS profiling for inhibitors of Plasmodium falciparum proliferation (AID 504749);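 further: 0% = DMSO vehicle and full inhibition = artemisinin control; nearly all actives have a fitted effect of over 60% in size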; settings: P. falciparum in erythrocytes, SYBR Green DNA, 72 h, at 28.7 µM (top of the series)
In short: (§1)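 P. falciparum-infected erythrocytes (0.3% parasitemia, 2.5% hematocrit final) were exposed to compounds for 72 h at 37 C in 5% CO2, then lysed with SYBR Green buffer overnight at room temperature; parasite DNA fluorescence was normalized to artemisinin and DMSO controls.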

3D7 = test: as above; settings: P. falciparum in erythrocytes, SYBR Green DNA, 72 h; series mostly up to 28.7 µM
In short: as §1

Chain of Phospholipid hydroperoxide glutathione peroxidase GPX4 (Homo sapiens) (P36969 whole entry, looked up): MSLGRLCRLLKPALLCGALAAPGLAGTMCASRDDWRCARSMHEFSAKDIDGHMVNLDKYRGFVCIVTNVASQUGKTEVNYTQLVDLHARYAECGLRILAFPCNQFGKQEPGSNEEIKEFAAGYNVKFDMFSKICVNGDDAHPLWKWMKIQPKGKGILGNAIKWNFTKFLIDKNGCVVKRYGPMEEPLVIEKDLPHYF
Chain of Glutathione peroxidase 1 (Homo sapiens) (P07203 whole entry, looked up): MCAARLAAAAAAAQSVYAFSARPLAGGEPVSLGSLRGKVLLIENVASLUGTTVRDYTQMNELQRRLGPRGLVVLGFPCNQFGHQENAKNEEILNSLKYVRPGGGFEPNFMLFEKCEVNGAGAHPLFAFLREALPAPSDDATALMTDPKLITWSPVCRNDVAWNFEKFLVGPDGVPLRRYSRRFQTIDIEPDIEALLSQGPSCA

FCOC(C(F)(F)F)C(F)(F)F
inactive: Potency [1] | Potency [2] | activity, negative = inhibition ([3]; parasite line A) 11.2% | activity, negative = inhibition ([3]; parasite line B) -2.57% | Potency (3D7)

C=C(C)C1CC=C(C)CC1 (stereo not given)
inactive: Potency [1] | Potency [2] | activity, negative = inhibition ([3]; parasite line A) 7.1% | activity, negative = inhibition ([3]; parasite line B) 5.88% | Potency (3D7)

COC(=O)c1ccccc1O
inactive: Potency [1] | Potency [2] | activity, negative = inhibition ([3]; parasite line A) -0.0049% | activity, negative = inhibition ([3]; parasite line B) 5.19% | Potency (3D7)
